In publication PMC7862700, “An all-to-all approach to the identification of sequence-specific readers for epigenetic DNA modifications on cytosine”:

Key:
Test in all cases: DAPPL (digital affinity profiling via proximity ligation, sequencing); 10 mM Tris-HCl pH 7.5, 50 mM NaCl, 1 mM DTT, 4% glycerol, room temperature, 30 min; GST-TFs on glutathione beads, 16-mer random dsDNA library, 0.1% formaldehyde crosslink after washing; high values mean tight binding
Settings in all cases: protein: recombinant; tags: N-terminal GST; dsDNA, one strand shown
ELK1 = molecular target: T1, ELK1 (Homo sapiens, UniProt P19419 1-428)
T1 sequence: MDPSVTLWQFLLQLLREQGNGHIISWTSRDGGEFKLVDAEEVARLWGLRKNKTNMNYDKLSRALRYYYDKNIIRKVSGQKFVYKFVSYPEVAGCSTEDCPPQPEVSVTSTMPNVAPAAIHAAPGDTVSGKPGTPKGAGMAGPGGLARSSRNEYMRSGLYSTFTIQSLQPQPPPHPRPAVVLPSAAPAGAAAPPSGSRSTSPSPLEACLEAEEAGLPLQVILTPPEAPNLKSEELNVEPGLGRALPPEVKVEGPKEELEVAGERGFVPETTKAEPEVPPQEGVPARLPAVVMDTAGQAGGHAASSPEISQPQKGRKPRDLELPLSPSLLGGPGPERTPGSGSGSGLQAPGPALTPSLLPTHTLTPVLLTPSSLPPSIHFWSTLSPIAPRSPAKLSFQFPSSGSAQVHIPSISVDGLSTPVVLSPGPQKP
How it was run: (§1)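 GST fusions of human transcription factors were expressed in yeast and captured with glutathione beads. Once given DNA barcodes and pooled alongside a tag-only sample, they were incubated for 30 min at room temperature with 200 nmole of a random double-stranded 16-mer DNA library in Tris/NaCl/DTT/glycerol buffer, then washed, crosslinked (0.1% formaldehyde), proximity-ligated, PCR-amplified and sequenced on an Illumina NextSeq500. The binding signal of each hexamer is its read frequency for a factor divided by its frequency for the tag-only sample.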

GABPA = molecular target: T2, GABPA (Homo sapiens, UniProt Q06546 1-454)
T2 sequence: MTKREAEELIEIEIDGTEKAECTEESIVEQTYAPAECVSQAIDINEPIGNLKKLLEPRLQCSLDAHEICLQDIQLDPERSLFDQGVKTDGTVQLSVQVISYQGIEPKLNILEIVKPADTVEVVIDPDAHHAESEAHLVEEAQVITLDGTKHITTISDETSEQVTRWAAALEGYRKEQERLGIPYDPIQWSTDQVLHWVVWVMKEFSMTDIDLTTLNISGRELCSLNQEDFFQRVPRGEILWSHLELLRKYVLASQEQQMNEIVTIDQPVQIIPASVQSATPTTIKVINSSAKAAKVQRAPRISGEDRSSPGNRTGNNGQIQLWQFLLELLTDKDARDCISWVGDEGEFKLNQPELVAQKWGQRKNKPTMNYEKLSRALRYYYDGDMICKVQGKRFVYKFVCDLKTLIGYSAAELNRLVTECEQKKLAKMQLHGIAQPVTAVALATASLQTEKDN
How it was run: as §1

ERG = molecular target: T3, ERG (Homo sapiens, UniProt P11308 1-479)
T3 sequence: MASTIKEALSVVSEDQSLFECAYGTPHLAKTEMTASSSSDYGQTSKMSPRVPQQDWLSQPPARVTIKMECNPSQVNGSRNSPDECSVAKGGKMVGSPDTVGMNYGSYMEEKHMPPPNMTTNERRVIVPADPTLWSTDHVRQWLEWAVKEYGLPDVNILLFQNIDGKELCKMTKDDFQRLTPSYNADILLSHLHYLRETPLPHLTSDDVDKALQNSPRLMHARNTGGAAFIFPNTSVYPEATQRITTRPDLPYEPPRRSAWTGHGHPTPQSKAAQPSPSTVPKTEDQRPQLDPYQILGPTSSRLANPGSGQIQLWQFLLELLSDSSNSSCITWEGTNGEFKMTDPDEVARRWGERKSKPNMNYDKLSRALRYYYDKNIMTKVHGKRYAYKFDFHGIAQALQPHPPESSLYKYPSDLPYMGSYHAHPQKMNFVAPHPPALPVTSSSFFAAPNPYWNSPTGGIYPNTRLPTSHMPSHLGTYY
How it was run: as §1

ELF1 = ELF1 (Homo sapiens, UniProt P32519 1-619)
How it was run: as §1

EHF = molecular target: T4, EHF (Homo sapiens, UniProt Q9NZC4 1-300)
T4 sequence: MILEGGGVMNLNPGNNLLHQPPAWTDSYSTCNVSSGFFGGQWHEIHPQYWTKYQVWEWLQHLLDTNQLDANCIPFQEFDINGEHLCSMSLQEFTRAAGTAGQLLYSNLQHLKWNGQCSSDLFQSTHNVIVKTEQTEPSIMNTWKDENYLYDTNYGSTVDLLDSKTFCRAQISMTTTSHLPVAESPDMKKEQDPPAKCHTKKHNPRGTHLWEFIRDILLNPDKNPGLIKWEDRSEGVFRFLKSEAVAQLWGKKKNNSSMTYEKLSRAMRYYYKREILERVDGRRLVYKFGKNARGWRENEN
How it was run: as §1

SPIB = SPIB (Homo sapiens, UniProt Q01892 1-262)
How it was run: as §1

ELK3 = molecular target: T5, ELK3 (Homo sapiens, UniProt P41970 1-407)
T5 sequence: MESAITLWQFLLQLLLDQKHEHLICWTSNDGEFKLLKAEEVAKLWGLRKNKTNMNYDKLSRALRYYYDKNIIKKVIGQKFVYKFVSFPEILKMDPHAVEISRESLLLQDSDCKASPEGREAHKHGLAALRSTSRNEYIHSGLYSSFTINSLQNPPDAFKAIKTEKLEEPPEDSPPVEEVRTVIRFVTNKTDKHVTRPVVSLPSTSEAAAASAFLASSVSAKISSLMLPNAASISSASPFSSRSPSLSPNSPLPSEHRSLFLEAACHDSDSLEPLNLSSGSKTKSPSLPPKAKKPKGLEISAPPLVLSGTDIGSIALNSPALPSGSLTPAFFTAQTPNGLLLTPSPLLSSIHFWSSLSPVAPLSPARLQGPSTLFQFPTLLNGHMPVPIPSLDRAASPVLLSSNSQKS
How it was run: as §1

ETV5 = ETV5 (Homo sapiens, UniProt P41161 1-510)
How it was run: as §1

SPIC = molecular target: T6, SPIC (Homo sapiens, UniProt Q8N5J4 1-248)
T6 sequence: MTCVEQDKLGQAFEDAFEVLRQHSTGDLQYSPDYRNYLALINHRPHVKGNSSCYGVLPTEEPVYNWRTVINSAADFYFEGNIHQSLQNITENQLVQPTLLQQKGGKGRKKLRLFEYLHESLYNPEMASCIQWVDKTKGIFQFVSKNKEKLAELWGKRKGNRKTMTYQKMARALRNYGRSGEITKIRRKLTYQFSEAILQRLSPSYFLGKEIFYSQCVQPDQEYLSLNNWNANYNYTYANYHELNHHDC
How it was run: as §1

ELF3 = molecular target: T7, ELF3 (Homo sapiens, UniProt P78545 1-371)
T7 sequence: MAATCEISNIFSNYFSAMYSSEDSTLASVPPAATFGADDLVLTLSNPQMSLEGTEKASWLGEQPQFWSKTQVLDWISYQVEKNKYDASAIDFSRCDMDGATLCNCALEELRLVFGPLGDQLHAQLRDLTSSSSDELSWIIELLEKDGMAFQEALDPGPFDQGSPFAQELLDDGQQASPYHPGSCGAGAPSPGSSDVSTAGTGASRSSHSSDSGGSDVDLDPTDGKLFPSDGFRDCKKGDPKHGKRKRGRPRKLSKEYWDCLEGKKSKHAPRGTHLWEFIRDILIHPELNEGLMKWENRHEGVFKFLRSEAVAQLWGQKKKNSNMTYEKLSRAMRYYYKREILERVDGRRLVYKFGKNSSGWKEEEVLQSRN
How it was run: as §1

ETV1 = ETV1 (Homo sapiens, UniProt P50549 1-477)
How it was run: as §1

ERF = molecular target: T8, ERF (Homo sapiens, UniProt P50548 1-548)
T8 sequence: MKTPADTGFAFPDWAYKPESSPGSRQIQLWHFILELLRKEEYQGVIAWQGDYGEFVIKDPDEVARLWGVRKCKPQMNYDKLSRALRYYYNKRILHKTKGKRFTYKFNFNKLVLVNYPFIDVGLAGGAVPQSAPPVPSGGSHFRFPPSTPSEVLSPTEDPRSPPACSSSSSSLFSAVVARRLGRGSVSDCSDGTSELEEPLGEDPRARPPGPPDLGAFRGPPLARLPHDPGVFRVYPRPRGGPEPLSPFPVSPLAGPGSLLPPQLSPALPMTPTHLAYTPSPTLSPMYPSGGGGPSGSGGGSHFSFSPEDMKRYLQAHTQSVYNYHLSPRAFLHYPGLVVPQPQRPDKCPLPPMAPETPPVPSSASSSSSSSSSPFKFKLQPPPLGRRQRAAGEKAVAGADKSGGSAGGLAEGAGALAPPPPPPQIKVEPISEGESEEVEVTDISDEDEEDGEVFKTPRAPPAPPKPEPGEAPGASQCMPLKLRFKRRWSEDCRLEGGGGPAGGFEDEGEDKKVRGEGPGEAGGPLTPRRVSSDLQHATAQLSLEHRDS
How it was run: as §1

ETV3L = molecular target: T9, ETV3L (Homo sapiens, UniProt Q6ZN32 1-361)
T9 sequence: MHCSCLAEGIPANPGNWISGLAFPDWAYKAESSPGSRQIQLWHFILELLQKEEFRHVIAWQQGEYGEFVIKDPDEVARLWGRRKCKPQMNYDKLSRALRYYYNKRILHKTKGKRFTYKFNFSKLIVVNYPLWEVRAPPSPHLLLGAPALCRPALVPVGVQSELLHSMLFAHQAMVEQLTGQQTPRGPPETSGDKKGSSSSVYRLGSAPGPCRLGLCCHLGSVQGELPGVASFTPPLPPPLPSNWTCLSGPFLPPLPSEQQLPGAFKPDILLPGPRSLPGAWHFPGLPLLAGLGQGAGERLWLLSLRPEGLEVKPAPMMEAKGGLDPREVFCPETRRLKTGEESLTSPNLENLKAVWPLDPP
How it was run: as §1

ETS2 = molecular target: T10, ETS2 (Homo sapiens, UniProt P15036 1-469)
T10 sequence: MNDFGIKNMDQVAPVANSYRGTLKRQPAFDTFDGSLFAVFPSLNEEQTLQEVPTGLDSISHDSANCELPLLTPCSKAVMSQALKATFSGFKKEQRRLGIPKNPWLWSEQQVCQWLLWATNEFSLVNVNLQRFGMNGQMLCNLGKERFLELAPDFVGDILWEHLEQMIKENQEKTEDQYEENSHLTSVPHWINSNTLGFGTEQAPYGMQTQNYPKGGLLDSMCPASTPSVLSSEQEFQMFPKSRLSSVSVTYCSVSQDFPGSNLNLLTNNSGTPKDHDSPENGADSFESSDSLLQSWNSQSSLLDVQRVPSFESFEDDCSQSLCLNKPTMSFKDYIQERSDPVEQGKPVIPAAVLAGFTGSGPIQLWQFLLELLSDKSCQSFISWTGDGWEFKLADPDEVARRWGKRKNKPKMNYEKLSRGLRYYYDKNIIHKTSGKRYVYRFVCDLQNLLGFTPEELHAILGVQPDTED
How it was run: as §1

SPDEF = molecular target: T11, SPDEF (Homo sapiens, UniProt O95238 1-335)
T11 sequence: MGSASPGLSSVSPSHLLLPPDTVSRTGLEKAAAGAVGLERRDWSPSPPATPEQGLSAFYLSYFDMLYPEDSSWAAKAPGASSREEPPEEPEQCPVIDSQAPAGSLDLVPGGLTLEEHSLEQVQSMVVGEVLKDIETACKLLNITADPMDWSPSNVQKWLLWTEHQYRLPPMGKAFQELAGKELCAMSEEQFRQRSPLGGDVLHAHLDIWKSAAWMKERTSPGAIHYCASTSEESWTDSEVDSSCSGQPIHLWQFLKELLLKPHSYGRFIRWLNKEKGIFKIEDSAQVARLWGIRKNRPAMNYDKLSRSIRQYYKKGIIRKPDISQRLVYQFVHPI
How it was run: as §1

ETV3 = molecular target: T12, ETV3 (Homo sapiens, UniProt P41162-2 1-143)
T12 sequence: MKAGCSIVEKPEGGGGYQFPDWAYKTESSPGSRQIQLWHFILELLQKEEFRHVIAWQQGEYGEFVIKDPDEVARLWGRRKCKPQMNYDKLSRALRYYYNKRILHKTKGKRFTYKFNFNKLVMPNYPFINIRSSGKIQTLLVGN
How it was run: as §1

ETV6 = ETV6 (Homo sapiens, UniProt P41212 1-452)
How it was run: as §1

Sequence of ETV1 (P50549 whole entry): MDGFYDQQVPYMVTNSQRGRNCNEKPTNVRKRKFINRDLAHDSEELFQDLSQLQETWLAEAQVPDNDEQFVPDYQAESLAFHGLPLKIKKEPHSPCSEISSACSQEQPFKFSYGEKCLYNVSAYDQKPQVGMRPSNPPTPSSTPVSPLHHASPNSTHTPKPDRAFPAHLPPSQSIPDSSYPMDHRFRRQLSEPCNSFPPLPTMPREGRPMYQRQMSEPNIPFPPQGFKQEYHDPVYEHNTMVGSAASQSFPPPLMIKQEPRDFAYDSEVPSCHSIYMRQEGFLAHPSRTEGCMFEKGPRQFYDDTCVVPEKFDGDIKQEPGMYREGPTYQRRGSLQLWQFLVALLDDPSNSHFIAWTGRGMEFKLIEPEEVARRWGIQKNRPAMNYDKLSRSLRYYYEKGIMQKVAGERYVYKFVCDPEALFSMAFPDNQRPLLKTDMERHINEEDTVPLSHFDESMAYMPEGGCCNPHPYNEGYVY
Sequence of ETV5 (P41161 whole entry): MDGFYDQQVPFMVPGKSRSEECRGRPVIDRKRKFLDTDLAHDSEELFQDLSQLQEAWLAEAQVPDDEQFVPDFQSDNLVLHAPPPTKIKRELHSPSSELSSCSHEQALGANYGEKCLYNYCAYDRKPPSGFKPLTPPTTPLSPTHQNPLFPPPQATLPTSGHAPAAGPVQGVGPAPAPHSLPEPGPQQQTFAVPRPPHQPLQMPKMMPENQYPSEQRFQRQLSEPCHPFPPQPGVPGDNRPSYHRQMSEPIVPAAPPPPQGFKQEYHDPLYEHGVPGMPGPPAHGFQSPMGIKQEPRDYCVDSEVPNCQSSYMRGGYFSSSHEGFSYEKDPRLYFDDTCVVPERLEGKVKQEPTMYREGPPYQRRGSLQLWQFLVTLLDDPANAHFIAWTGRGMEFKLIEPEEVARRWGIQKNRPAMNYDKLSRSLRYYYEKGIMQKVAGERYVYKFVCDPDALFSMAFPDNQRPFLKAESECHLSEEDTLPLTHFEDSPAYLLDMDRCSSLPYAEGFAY
Sequence of SPIB (Q01892 whole entry): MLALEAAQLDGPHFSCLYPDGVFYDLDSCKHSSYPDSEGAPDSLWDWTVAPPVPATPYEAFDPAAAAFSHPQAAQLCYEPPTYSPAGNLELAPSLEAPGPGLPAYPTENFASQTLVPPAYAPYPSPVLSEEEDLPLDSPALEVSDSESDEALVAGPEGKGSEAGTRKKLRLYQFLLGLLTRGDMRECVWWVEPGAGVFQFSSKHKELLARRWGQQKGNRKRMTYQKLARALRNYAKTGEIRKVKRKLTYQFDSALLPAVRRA
Sequence of ETV6 (P41212 whole entry): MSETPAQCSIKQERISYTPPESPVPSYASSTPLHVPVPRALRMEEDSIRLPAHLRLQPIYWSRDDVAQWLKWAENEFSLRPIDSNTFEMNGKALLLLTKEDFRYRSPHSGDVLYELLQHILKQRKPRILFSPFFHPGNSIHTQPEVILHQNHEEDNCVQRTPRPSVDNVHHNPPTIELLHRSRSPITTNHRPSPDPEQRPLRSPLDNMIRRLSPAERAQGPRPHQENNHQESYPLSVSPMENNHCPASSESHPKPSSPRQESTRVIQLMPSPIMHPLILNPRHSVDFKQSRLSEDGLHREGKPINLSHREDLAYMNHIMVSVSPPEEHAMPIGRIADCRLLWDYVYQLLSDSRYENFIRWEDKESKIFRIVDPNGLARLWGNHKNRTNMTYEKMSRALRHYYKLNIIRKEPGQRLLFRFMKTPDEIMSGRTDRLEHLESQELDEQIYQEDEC
Sequence of ELF1 (P32519 whole entry): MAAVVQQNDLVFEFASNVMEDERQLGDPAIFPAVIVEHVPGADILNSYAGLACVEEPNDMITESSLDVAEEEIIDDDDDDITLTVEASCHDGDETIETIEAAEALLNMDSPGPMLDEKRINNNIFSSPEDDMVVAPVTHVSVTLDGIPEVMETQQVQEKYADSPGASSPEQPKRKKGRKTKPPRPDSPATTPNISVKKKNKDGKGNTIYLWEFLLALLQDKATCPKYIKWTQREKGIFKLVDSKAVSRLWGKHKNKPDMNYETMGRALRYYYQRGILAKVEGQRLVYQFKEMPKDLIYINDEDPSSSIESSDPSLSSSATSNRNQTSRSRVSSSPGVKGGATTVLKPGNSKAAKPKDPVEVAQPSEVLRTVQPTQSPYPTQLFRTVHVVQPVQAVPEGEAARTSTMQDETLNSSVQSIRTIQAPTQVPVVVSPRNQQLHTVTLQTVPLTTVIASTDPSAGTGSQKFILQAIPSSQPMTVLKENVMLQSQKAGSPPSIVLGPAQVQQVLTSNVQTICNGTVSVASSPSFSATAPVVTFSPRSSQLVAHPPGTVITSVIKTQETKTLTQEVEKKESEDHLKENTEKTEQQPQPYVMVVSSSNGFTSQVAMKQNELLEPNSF

Sequence	binding signal (ELK1)	binding signal (GABPA)	binding signal (ERG)	binding signal (ELF1)	binding signal (EHF)	binding signal (SPIB)	binding signal (ELK3)	binding signal (ETV5)	binding signal (SPIC)	binding signal (ELF3)	binding signal (ETV1)	binding signal (ERF)	binding signal (ETV3L)	binding signal (ETS2)	binding signal (SPDEF)	binding signal (ETV3)	binding signal (ETV6)
AACGCA	1.03 fold enrichment (6-mer frequency, TF over GST control)	1.06 fold enrichment (6-mer frequency, TF over GST control)	1.13 fold enrichment (6-mer frequency, TF over GST control)	1.06 fold enrichment (6-mer frequency, TF over GST control)	1.04 fold enrichment (6-mer frequency, TF over GST control)	1.04 fold enrichment (6-mer frequency, TF over GST control)	1.06 fold enrichment (6-mer frequency, TF over GST control)	1.09 fold enrichment (6-mer frequency, TF over GST control)	1.02 fold enrichment (6-mer frequency, TF over GST control)	1.03 fold enrichment (6-mer frequency, TF over GST control)	1.09 fold enrichment (6-mer frequency, TF over GST control)	1.16 fold enrichment (6-mer frequency, TF over GST control)	1.03 fold enrichment (6-mer frequency, TF over GST control)	1.1 fold enrichment (6-mer frequency, TF over GST control)	1.05 fold enrichment (6-mer frequency, TF over GST control)	1.03 fold enrichment (6-mer frequency, TF over GST control)	1.06 fold enrichment (6-mer frequency, TF over GST control)
GTCCGG	–	–	1.03 fold enrichment (6-mer frequency, TF over GST control)	–	–	–	–	1.01 fold enrichment (6-mer frequency, TF over GST control)	–	–	1 fold enrichment (6-mer frequency, TF over GST control)	–	–	–	1.18 fold enrichment (6-mer frequency, TF over GST control)	1.05 fold enrichment (6-mer frequency, TF over GST control)	–
